Experimental data taken from publication PMC4336329 (PLoS ONE, 2015).
Among all 310,000 compounds or so, about 2,200 (0.71%) showed an effect of 50% or more. Effects have a minus sign here. The entries come from a sample that favours strong results as a whole.

What follows are compounds tested against human ether-à-go-go-related gene (hERG) potassium channel (human, UniProt Q12809) (assay: primary screen, population patch clamp on CHO cells stably expressing hERG; higher = less effect of the substance).
Chain of human ether-à-go-go-related gene (hERG) potassium channel (Q12809 whole entry, looked up): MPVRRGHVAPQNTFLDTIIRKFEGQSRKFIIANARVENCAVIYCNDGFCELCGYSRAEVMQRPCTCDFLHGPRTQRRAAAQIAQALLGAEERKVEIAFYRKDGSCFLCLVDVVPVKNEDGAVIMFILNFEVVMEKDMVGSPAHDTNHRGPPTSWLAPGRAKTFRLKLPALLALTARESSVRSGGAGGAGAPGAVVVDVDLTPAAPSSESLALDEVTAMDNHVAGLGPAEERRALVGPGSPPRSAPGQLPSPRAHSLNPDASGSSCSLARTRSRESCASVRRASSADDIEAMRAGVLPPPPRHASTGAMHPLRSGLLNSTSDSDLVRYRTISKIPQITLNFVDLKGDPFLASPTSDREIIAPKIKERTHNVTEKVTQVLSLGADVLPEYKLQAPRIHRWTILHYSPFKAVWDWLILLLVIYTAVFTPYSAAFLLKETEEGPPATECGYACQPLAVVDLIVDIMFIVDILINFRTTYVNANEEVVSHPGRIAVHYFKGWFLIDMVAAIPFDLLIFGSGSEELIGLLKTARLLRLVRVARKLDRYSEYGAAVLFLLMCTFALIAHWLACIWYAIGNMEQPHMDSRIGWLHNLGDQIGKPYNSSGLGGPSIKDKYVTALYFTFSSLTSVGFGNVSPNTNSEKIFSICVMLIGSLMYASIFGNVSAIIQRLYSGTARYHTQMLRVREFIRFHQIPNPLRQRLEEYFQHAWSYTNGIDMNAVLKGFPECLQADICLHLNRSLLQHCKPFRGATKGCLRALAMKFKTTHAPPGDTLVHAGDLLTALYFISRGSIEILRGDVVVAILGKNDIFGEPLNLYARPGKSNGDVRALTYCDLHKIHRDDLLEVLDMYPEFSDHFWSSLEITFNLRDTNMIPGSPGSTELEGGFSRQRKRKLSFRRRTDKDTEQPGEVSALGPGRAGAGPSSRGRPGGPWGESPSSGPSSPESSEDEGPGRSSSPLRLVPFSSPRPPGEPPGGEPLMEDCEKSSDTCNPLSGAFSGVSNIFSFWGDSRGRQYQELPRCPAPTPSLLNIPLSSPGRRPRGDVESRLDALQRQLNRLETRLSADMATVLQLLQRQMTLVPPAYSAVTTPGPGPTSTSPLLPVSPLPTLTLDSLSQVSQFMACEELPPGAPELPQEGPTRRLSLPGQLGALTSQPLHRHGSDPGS

Compound	hERG current change (%, negative = inhibition) at 1uM [%]
Cc1cc(OCC(=O)NC2CCN(Cc3ccccc3)CC2)c2c(C)c(C)c(=O)oc2c1	7.38
Cc1nc(C)c(-c2ccccc2)c(=O)[nH]1	12.8
COC(=O)c1[nH]c2cccc(OC)c2c1NC(=O)CCN1CC(C)CC(C)C1 (stereo not drawn)	-4.14
CCOC(=O)C1CCCN(C/C=C/c2ccccc2[N+](=O)[O-])C1 (stereo not drawn)	-42.6
O=C(CSc1nnc(-c2ccccn2)n1Cc1ccccc1)Nc1ccc2c(c1)OCO2	7.03
COC(=O)[C@H]1C[C@H]1[C@@H](NC(=O)c1cccnc1)c1ccccc1	11.4
CCCCCCCCCCCCCCCC[n+]1cccc2ccccc21.[I-]	-23
Cl.Oc1ccc(Nc2nc(N3CCCC3)c3ccccc3n2)cc1	-62.7
O=C(CN1CCN(c2ccc(Cl)cc2)CC1)NCc1ccccc1	-23.6
COc1ccc(C2C(C(=O)NCc3ccccc3)=C(C)Nc3ncnn32)cc1OC (stereo not drawn)	13.9
Cc1cc(C)nc(SCc2nnc(SCC(N)=O)n2Cc2ccco2)n1	-3.7
COc1ccc(C(CNC(=O)c2ccc(C)o2)N2CCOCC2)cc1 (stereo not drawn)	-1.5
Cc1ccc(NC(=S)NNC(=O)C2CC2c2ccc(C)cc2)cc1 (stereo not drawn)	-10.4
CSCCC(NC(=O)OCc1ccccc1)C(=O)NCc1cccnc1 (stereo not drawn)	9.52
COc1ccc(/C=C2\CCCC3C2=NN(C(=O)CSc2ncn[nH]2)C3c2ccc(OC)cc2)cc1 (stereo not drawn)	16.5
COc1cc(CNC(=O)CCCC/C=C/C(C)C)ccc1O	11.8
O=C(NCCCn1ccnc1)/C(=C/c1ccco1)NC(=O)c1ccco1	-10.2
Cc1cc(C)c2nc(C(F)(F)F)nc(NCCCN3CCOCC3)c2c1	9.96
Cc1ccc(OCC(O)CN2CCC(Cc3ccccc3)CC2)c(C)c1.Cl (stereo not drawn)	-49.9
Cc1cc(C)cc(OCC(=O)Nc2ccc3c(c2)OCCO3)c1	15.5

Compound	hERG current change (%, negative = inhibition) at 1uM [%]
CCCOC(=O)C[N+](C)(C)CCOC1CC2CCC1(C)C2(C)C.[Br-] (stereo not drawn)	11.2
Cc1cccn2c(=O)c3cc(C(=O)NCC4CCCO4)c(=N)n(CCN4CCOCC4)c3nc12 (stereo not drawn)	-50.1
Cc1ccc(-n2c(SCC(=O)N/N=C/c3ccc(C)s3)nnc2-c2ccccc2)cc1	7.01
Oc1ccccc1N1CCN(Cc2ncc(-c3ccccc3)o2)CC1	7
CCN(CC)CCOC(=O)CCc1cccc2ccccc12.O=C(O)C(=O)O	-3.77
COc1ccccc1C(=O)Nc1c2c(nn1-c1cccc(C)c1C)CS(=O)C2 (stereo not drawn)	-3.22
CN1CCN(Cc2nnc3n2-c2ccc(Cl)cc2C(c2ccccc2)=NC3)CC1.O=CO	-31.9
CN1C[C@H](CNC(=O)OCc2ccccc2)C[C@@H]2c3cccc4c3c(cn4C)C[C@H]21	-1.63
CCCCc1ccc(NC(=O)C(=O)NCCN2CCN(Cc3ccc([N+](=O)[O-])cc3)CC2)cc1	-6.8
OCCC1CN(Cc2cccn2-c2ccccn2)CCN1Cc1ccccc1 (stereo not drawn)	-61.4
CCCN(C(=O)CCl)C1=CCCCC1	26.6
CCOC(=O)C1(CCCc2ccccc2)CCN(Cc2nccn2CC)CC1	-45.8
OCC1(Cc2ccc(F)cc2)CCCN(CCc2ccccc2)C1 (stereo not drawn)	-0.0287
COc1ccccc1C(=O)Nc1ccnn1C1CCN(C/C=C/c2ccccc2)CC1	-85.6
CN(C)CCCOC(=O)c1ccc(Br)cc1	-6.15
O=C(O)c1ccc(CNCc2ccc(Cl)cc2)cc1	11.3
O=C(C1CCC(CNS(=O)(=O)c2cccc3cccnc23)CC1)N1CCc2ccccc21 (stereo not drawn)	1.06
COc1ccc(/C=N/NC(=O)c2ccccc2F)cc1CN1CCN(c2ccc(F)cc2)CC1	-64.4
Cc1ccc(CN(c2ccc(C(=O)NCc3cccnc3)cc2)S(C)(=O)=O)cc1	1.51
CCN1CCN(c2ncnc3sc(C(=O)Nc4ccccc4F)c(C)c23)CC1	-50.9

Compound	hERG current change (%, negative = inhibition) at 1uM [%]
N=c1nc(N)nc2n1NC(c1ccc(F)cc1)=CS2	-3.69
Cc1ccc2nc(N3CCN(C(=O)c4cccs4)CC3)c(C#N)cc2c1	-51.3
CCC(=O)N1CCN(c2ccc(Cl)cc2NC(=O)c2ccc([N+](=O)[O-])o2)CC1	0.198
CCN(CC(=O)Nc1ccc(NC(C)=O)cc1)C(=O)c1cc2c(s1)CCCCC2	2.11
COc1ccccc1N1CCN(CCN(C(=O)c2ccc(F)cc2)c2ccccn2)CC1.Cl	-57.8
CCn1c(=N)n(CCOc2ccc(OC)cc2)c2ccccc21	-25.5
O=C(CCN1CCCCC1)NCC(=O)Nc1ccc(Br)cc1C(=O)c1ccccc1	-78.1
CN1CCN(c2ccccc2NC(=O)c2cc(Br)ccc2Cl)CC1	-53.1
Cc1ccc(CNS(=O)(=O)c2ccc3c(c2)C(C)(C)C(=O)N3C)cc1	7.06
CC(C)N1C(=O)S/C(=C/c2ccc3c(c2)n(C)c(=O)n3C)C1=O	-5.59
O=C(c1cc(F)ccc1F)C1CCCN(CCCc2ccccc2)C1 (stereo not drawn)	-76.6
CC(CCN1C(Nc2ccccc2)=NC[C@@H]1Cc1ccccc1)c1ccccc1 (stereo partly drawn)	-52.7
CN(C)CCNc1oc(COc2cccc(Cl)c2)nc1C#N	-4.66
Cc1cc(OCCN2CCCCCC2)ccc1[N+](=O)[O-].O=C(O)C(=O)O	-12.8
CC(=O)Oc1ccc(-c2nc3c(C)cccc3c(=O)o2)cc1	11.9
CN(C)CCCOC(=O)c1ccc(Cl)cc1Cl.Cl	-7.49
CN1CCN(C(=O)c2cc3ccccc3oc2=O)CC1	8.34
CC(CCc1ccccc1)NCC(O)c1cccc([N+](=O)[O-])c1.Cl (stereo not drawn)	-8.42
Cc1nnc(NC(=O)c2c(F)c(F)c(F)c(F)c2F)s1	15.5
OC1(c2ccc(Cl)cc2)CCN(Cc2cn[nH]c2-c2ccc(F)cc2)CC1	-27.2
